The list is not random: actives were taken first. Their share in the collection is about 1.8%.
RGS4 inh: blocks human RGS4-accelerated GTP hydrolysis. 390,000 tested, 0.039% active. Potency, µM (titrated, usually from 114 µM), usual class: inhibitors. Transcreener GDP fluorescence polarization, RGS4-accelerated GTP hydrolysis. P49798; note: nearly all actives have a fitted effect of over 75% in size
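MLSMR compounds (23 nl, pin-transferred) preincubated 10 min at room temperature with a 500nM (2x) first reagent, then RGS4 at 900nM (2x) plus Transcreener GDP mix added; fluorescence polarization (620/688 nm) read before and after 90 min at 30 °C.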
GLP-1R inv ag: acts as inverse agonist at human GLP-1 receptor; HEK293 GLP-1R CRE-luciferase, luminescence, 24 h; GLP-1R form is constitutively active; Potency, µM (titrated, usually from 38.3 µM), hits mostly inhibitors; 410,000 tested, 1.6% active; note: nearly all actives have a fitted effect of over 55% in size
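Luminescence readout: a drop in cAMP-driven luciferase signal flags inverse agonism at a constitutively active GLP-1R stably expressed in HEK293. Compound exposure lasted 24 hr at 37 deg C, 5% CO2.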
HEK293 tox: cytotoxic in the GLP-1 receptor inverse agonist counter-screen | HEK293 cAMP-luciferase reporter cells, luminescence, 24 h | AID 624418 | Potency, µM (top dose mostly 38.3 µM), most hits filed as inhibitors | 410,000 tested, 0.13% active;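 note: loss of luciferase light is scored as toxicity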
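A 23 nL compound transfer followed 12 hours of cell culture at 37 deg C; exposure then lasted 24 hr. Luciferase assay detection reagent was dispensed and plates read for luminescence after a 12 min room-temperature wait.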
GCN5L2 inh-1: GCN5L2 (KAT2A) acetyltransferase inhibition | Q92830 | GCN5L2 HAT assay, ThioGlo1 CoA-SH fluorescence | Potency, µM (series often up to 58.9 µM), actives largely listed as inhibitors | 390,000 tested, 0.21% active
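GCN5L2 (20nM final) in 50mM HEPES, 0.1mM EDTA pH 7.5, 0.01% Tween-20 was preincubated 15 min at room temperature with compound, then given ThioGlo1 (50uM), H3(1-25) peptide (75uM) and acetyl-CoA (70uM); CoA-thiol fluorescence (Ex340/Em540) was read at 0 and 20 min.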
PTHR1 agonist: agonists of human PTHR1 parathyroid hormone receptor | Q03431 | HEK293 GP2 PTHR1 cells, GloSensor cAMP luminescence, 1 h | Potency, µM (titrated, usually from 115 µM), usual class: activators | 410,000 tested, 0.075% active | AID 743266; note: nearly all actives have a fitted effect of over 55% in size
Target sequence (Q03431 whole entry, looked up): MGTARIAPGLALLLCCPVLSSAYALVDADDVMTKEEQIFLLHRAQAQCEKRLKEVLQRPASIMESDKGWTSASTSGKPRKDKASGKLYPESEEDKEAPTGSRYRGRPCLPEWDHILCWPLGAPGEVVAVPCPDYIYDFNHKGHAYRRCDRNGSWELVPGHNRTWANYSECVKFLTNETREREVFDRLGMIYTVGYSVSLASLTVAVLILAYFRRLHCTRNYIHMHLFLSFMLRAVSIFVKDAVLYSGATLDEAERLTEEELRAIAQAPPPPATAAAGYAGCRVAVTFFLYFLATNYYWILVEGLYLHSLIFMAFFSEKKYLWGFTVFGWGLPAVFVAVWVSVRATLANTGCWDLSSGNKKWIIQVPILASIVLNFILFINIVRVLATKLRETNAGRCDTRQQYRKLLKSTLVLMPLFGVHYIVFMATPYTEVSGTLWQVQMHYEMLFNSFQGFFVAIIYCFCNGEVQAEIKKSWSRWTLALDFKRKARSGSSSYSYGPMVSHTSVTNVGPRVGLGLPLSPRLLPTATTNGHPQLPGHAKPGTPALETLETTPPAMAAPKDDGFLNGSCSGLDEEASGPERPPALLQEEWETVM
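HEK-293-derived GP2 cells expressing PTHR1 and a GloSensor cAMP reporter, 3,000/well, plated overnight, given luciferin plus IBMX (each 0.5 mM as added) for 1 h at 37 °C, then compound for 1 h at 37 °C. Luminescence was read after 15 min at room temperature.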
GLP-1R agonist: GLP-1 receptor (human) agonism. Potency, µM (doses to about 45.6 µM), most hits filed as activators. AID 624172. 380,000 tested, 0.007% active. HEK293 GLP-1R CRE-luciferase, luminescence, 4-6 h; cells express a hypersensitive GLP-1R form. P43220
GCN5L2 inh-2: human KAT2A HAT inhibition, hit confirmation; shares compounds with GCN5L2 inh-1; GCN5L2 HAT, ThioGlo1 CoA fluorescence, 20 min; Potency, µM, most hits filed as inhibitors; 140 tested, 70% active; AID 588347
Of the large screens only hits and unclear results are named; the others gave an inactive call (follow-up assays come after a bar, where shown). Calls come from the whole dose curve; as a rule, active = well fitted curve in the direction sought with a large enough effect; inconclusive = small, poorly fitted or top-dose-only effect, or another doubt; inactive = no such curve, though single readings can be large; an effect the other way counts as inactive or inconclusive.

CN(CC(=O)Nc1cccc(F)c1)C(=O)CCNC(=O)c1ccco1	none
COc1ccccc1-c1nn(-c2ccccc2)cc1C(=O)N1CCN(C(=O)c2ccco2)CC1	none
CN1CCN(c2ccc(S(=O)(=O)N3CCCCC3)cc2NC(=O)/C=C/c2ccc(OC(F)F)cc2)CC1	RGS4 inh inconclusive, GLP-1R inv ag inconclusive, HEK293 tox inconclusive
COc1ccc(-c2nc3ccccc3s2)cc1NC(=O)c1ccccc1OC	none (no result: GLP-1R agonist)
COc1ccccc1N(C1=NCCCS1)S(=O)(=O)c1ccc(C(C)(C)C)cc1	GLP-1R inv ag inconclusive
Oc1ccccc1Nc1nc(NCc2ccco2)c2ccccc2n1	GLP-1R inv ag inconclusive
CNc1nc(-c2ccc3c(c2)CCN3C(=O)CC(C)(C)C)c(C)s1	GLP-1R inv ag inconclusive
CCCCc1c(Cc2cccc(F)c2)ncn1CCc1ccccc1OC	GLP-1R inv ag inconclusive (no result: RGS4 inh, GCN5L2 inh-1)
CCOc1cccc(C(=O)N(Cc2ccc(C(C)C)cc2)C2CCS(=O)(=O)C2)c1 (stereo not given)	none (no result: GLP-1R agonist)
Cc1cccc(N2CCN(Cc3nc(-c4cccc(Oc5ccccc5)c4)oc3C)CC2)n1	GLP-1R inv ag inconclusive
CNC(=S)N/N=C(\C)c1ccc(Cl)c(Cl)c1	GLP-1R inv ag inconclusive, HEK293 tox inconclusive
CC(C)c1ccc(S(=O)(=O)/N=C2\C=C(NS(=O)(=O)c3ccccc3)C(=O)c3ccccc32)cc1	RGS4 inh inconclusive, GLP-1R inv ag inconclusive, HEK293 tox inconclusive, GCN5L2 inh-1 22µM | GCN5L2 inh-2 9.1
CN1CCN(c2ccc(S(=O)(=O)N3CCOCC3)cc2NC(=O)COc2ccc(C#N)cc2)CC1	none (no result: GCN5L2 inh-1)
COc1cc(/C=C/C(=O)O[C@H]2CC[C@]34C[C@]35CC[C@]3(C)[C@@H]([C@H](C)CCC=C(C)C)CC[C@@]3(C)C5CCC4C2(C)C)ccc1O (stereo not given in full)	none (no result: RGS4 inh, GLP-1R inv ag, HEK293 tox, GCN5L2 inh-1, PTHR1 agonist)
COc1ccc(CC(=O)n2[nH]c(=O)ccc2=O)cc1OC	RGS4 inh inconclusive, GCN5L2 inh-1 inconclusive | GCN5L2 inh-2 36
O=c1c2ccccc2sn1-c1cc(S(=O)(=O)N2CCOCC2)ccc1N1CCOCC1	GCN5L2 inh-1 1.6µM | GCN5L2 inh-2 4.1
COc1ccc(C(=O)N/N=C/c2ccc3cccc(OCc4ccccc4)c3n2)cc1	GLP-1R inv ag inconclusive, HEK293 tox inconclusive, GCN5L2 inh-1 inconclusive | GCN5L2 inh-2 23
CCOC(=O)Cc1csc(NC(=O)CSc2nnnn2-c2ccc(C)c(C)c2)n1	GLP-1R inv ag inconclusive, GCN5L2 inh-1 inconclusive | GCN5L2 inh-2 inconclusive
Nc1c(C(=O)N2CCOCC2)sc(=S)n1-c1ccccc1	RGS4 inh inconclusive
CC(=O)NC(=S)Nc1sc2c(c1C(N)=O)CCC(C)C2 (stereo not given)	GCN5L2 inh-1 20µM | GCN5L2 inh-2 32
Nc1c(C(=O)N2CCCCC2)sc(=S)n1-c1ccccc1	RGS4 inh inconclusive, GCN5L2 inh-1 inconclusive | GCN5L2 inh-2 inconclusive
C[n+]1ccccc1/C=C/c1ccc(C#N)cc1	GCN5L2 inh-1 inconclusive | GCN5L2 inh-2 29
CC1Cc2cc(S(=O)(=O)NCc3ccccc3Cl)ccc2N1C(=O)C1CCC1 (stereo not given)	GLP-1R inv ag inconclusive (no result: GLP-1R agonist)
Cc1ccc(C(=O)/C=C/Nc2ccccn2)cc1	GLP-1R inv ag 5.62µM (no result: GCN5L2 inh-1)
CCOC(=O)C(C)Oc1cccc2c(=O)n(CC(=O)NCc3ccc(F)cc3)ccc12 (stereo not given)	GLP-1R inv ag inconclusive
O=C1C=CC(=O)C(C2=C3C(=O)N(CCc4ccccc4)CC(=O)N3CCC2)=C1	RGS4 inh inconclusive, HEK293 tox inconclusive, GCN5L2 inh-1 14µM | GCN5L2 inh-2 18
Nc1c(C(=O)NCc2ccco2)sc2nc(N3CCOCC3)c3c(c12)CCCC3	RGS4 inh inconclusive, GCN5L2 inh-1 inconclusive | GCN5L2 inh-2 inconclusive
CCCN(CC(=O)Nc1cc(Cl)ccc1Cl)C(=O)c1ccc2n[nH]nc2c1	none
Cc1cccc(C(=O)Nc2cc(-c3ccccc3F)nn2-c2ccccc2)c1	GLP-1R inv ag 10µM (no result: GLP-1R agonist)
CCOC(=O)C1CCN(S(=O)(=O)c2ccc3c4c(cccc24)C(=O)N3CC)CC1	GCN5L2 inh-1 inconclusive | GCN5L2 inh-2 inconclusive
Nc1ccc(-c2nc3cc(N)ccc3n2CCO)cc1	GCN5L2 inh-1 inconclusive | GCN5L2 inh-2 18
Cc1cc(-c2ccc(C)c(S(=O)(=O)Nc3ccccc3C(F)(F)F)c2)on1	GLP-1R inv ag inconclusive (no result: GLP-1R agonist)
CCC(Oc1ccc(F)cc1)C(=O)Nc1cc(-c2ccc(C)cc2)no1 (stereo not given)	GLP-1R inv ag inconclusive (no result: GLP-1R agonist)
Cc1ccc(N2C(=O)C3C(C(=O)c4ccccc4)=NN(c4ccccc4)C3C2=O)cc1 (stereo not given)	GCN5L2 inh-1 20µM | GCN5L2 inh-2 inconclusive
Cc1[nH]n(-c2ccccc2)c(=O)c1/C=N/N1CCOCC1	none
CC1(C)OC(=O)C2=C(C[C@@H](CCOCc3ccccc3)O[C@@H]2c2ccc(F)cc2)O1	none (no result: RGS4 inh, GCN5L2 inh-1)
COc1cc(N=c2ssnc2Cl)cc(OC)c1OC	GCN5L2 inh-1 10µM | GCN5L2 inh-2 3.6
Cc1c(N=Cc2cccs2)c(=O)n(-c2ccccc2)n1C	none
CN(C)/C=C1\C=C2C(=O)c3ccccc3N2C1=O	GCN5L2 inh-1 18µM | GCN5L2 inh-2 36
O=C(OCCN1C(=O)c2cccc3c(N4CCOCC4)ccc(c23)C1=O)c1cccc(Cl)c1	GLP-1R inv ag inconclusive, GCN5L2 inh-1 inconclusive | GCN5L2 inh-2 inconclusive
Cc1cc(OCCn2ccnc2)cc(C)c1Cl	GLP-1R inv ag inconclusive
Cc1ccc(Cn2ncc3c(N4CCN(c5ccccc5C)CC4)ncnc32)cc1	GLP-1R inv ag 3.55µM
O=C(C1=NN(c2ccccc2)C2C(=O)N(c3ccccc3Cl)C(=O)C12)c1ccccc1 (stereo not given)	GCN5L2 inh-1 inconclusive | GCN5L2 inh-2 inconclusive
Cc1nnc(SCC(=O)NC(C)(C)C)n1NCc1c(F)cccc1Cl	none
CC(=O)N[C@@H]1C(O[C@H]2O[C@H](C(=O)O)C(O)[C@H](O)[C@H]2O)[C@H](O)[C@@H](CO)O[C@H]1O[C@@H]1C(C(=O)O)O[C@@H](O[C@H]2[C@H](O)[C@@H](CO)OC(O)[C@@H]2NC(C)=O)[C@H](O)[C@H]1O (stereo not given in full)	none (no result: RGS4 inh, GLP-1R inv ag, HEK293 tox, PTHR1 agonist)
COc1ccc2c(C(=O)NCCCCO)c(-c3ccc(S(C)(=O)=O)cc3)sc2c1	GCN5L2 inh-1 inconclusive | GCN5L2 inh-2 36
O=C1CSC(=Nc2ccc(Cl)cc2)N1	none
CCSS(=O)(=O)c1cccc2cccnc12	GLP-1R inv ag inconclusive, HEK293 tox inconclusive, GCN5L2 inh-1 3.2µM | GCN5L2 inh-2 3.6
O=c1c2ccccc2sn1-c1cc(S(=O)(=O)N2CCOCC2)ccc1N1CCCC1	RGS4 inh inconclusive, GCN5L2 inh-1 8.9µM | GCN5L2 inh-2 5.8

Screening results from PubChem BioAssay.
